Source: PubChem BioAssay (NCI)
About 83,000 compounds went through this panel and 20% of them were active in at least one assay; those are over-represented in the sample as a whole.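 Results are percent growth after 48 hours of single-concentration exposure. 100 means growth as in untreated cells, lower positive values show inhibition; negative values down to -100 show cell death.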 Unmarked numbers belong to inactive results. Calls of active or inactive are those of the source. Rule for the calls: active = growth percent below 10; inactive = the rest.

Columns and labels:
Experiment in all cases: NCI-60 one-dose screen, 48 h (100 = growth as untreated, 0 = no growth, -100 = all killed)
Conditions in all cases: 10 µM unless noted
[1] = system: T-47D breast
[2] = system: BT-549 breast
[3] = system: MDA-MB-435 melanoma
[4] = system: SW-620 colon
[5] = system: MCF7 breast
[6] = system: HCT-116 colon
[7] = system: HCC-2998 colon
[8] = system: KM12 colon

| Structure (SMILES) | growth [1] | growth [2] | growth [3] | growth [4] | growth [5] | growth [6] | growth [7] | growth [8] |
| --- | --- | --- | --- | --- | --- | --- | --- | --- |
| COc1ccc(C(=O)Nc2cccc(-c3cc(=O)c4c(OC)c(OC)c(OC)cc4o3)c2)cc1 | 45% | 51.4% | 69.6% | 88% | 66.5% | 47.8% | 70.3% | 46.3% |
| CC/C(=C(/c1ccc(Cl)cc1)c1ccc(OCCN2CCCCC2)cc1)c1ccc(OC)cc1 | 32.3% | 78.2% | 65.6% | 39.1% | 15.3% | 46.9% | 71% | 39.1% |
| O=C(/C=C/c1cn(-c2ccccc2)nc1-c1ccc(Cl)cc1)c1ccc(F)cc1 | 38.9% | 96% | 326% | 75.4% | 41.8% | 41.1% | 186% | 63.8% |
| O=C(/C=C/c1ccccc1)Nc1ncc(Cc2ccccc2Cl)s1 | 21.1% | 55.2% | -44.4% (active) | 31.4% | 18.9% | 16% | 35.4% | 14% |
| O=C1/C(=C/c2cccc(F)c2)CN(C(=O)C(Cl)Cl)C/C1=C\c1cccc(F)c1 | -26.5% (active) | -81.1% (active) | -90.2% (active) | -63.2% (active) | -46.7% (active) | -82.8% (active) | -86.5% (active) | -74.3% (active) |
| O=C(COc1ccc(-c2nc3cc(Cl)c(Cl)cc3[nH]2)cc1)N=Nc1c(O)[nH]c2ccc(Cl)cc12 | 56.8% | 76.7% | 83.5% | 56.1% | 25.6% | 54.4% | 95.1% | 64.5% |
| CCO/C=N/C1=C(C#N)C(c2ccc(Cl)cc2)c2sc3c(F)cccc3c2O1 (stereo not given) | 54.8% | 68.8% | -30.4% (active) | 35.5% | 26% | 54.2% | 84.2% | 42.2% |
| COc1ccc(-c2cc(-c3ccc(Cl)cc3)c(C#N)c(=O)n2Cc2ccc(C(=O)Nc3ccccc3N)cc2)cc1 | 72.7% | 56.5% | 44.9% | 78.9% | 40.1% | 69.2% | 107% | 57.3% |
| O=C1NC2(Nc3ccccc31)C(=O)Nc1c(Cl)cc(Cl)cc12 (stereo not given) | 87.9% | 99.3% | 103% | 100% | 88.9% | 98.6% | 104% | 100% |
| COCCOc1cc2ncnc(N3CCN(c4cc(S(C)(=O)=O)c(C)cc4Cl)CC3)c2cc1OCCOC | 69.6% | 91.4% | 105% | 110% | 91.9% | 103% | 100% | 93.2% |
| NC(=O)c1cc(I)ccc1NC(=O)/C=C/c1ccccc1 | 122% | 61.5% | -30.5% (active) | 9.63% (active) | 2.18% (active) | 8.52% (active) | -62.3% (active) | 8.98% (active) |
| C#CCNC(=O)[C@H](CC)[C@H]1CC[C@H](C)[C@H]([C@@H](C)[C@H](O)[C@H](C)C(=O)[C@H](CC)C2O[C@]3(C=CC(=O)[C@]4(CC[C@@](C)([C@H]5CC[C@](O)(CC)[C@H](C)O5)O4)O3)[C@H](C)C[C@@H]2C)O1 (stereo not given in full) | 41.9% | 40.9% | -65.3% (active) | 30.8% | 24% | 25.9% | 85.4% | 23.8% |
| Cc1ccc(NC(=O)c2sc3nc(C)c(Br)c(C)c3c2N)cc1 | 61.9% | 79.7% | 81.8% | 78.3% | 59.1% | 72.6% | 92.1% | 74.8% |
| CCN1C(=S)N(c2ccccc2)C2C1NN=c1s/c(=C3\C(=O)N(C(C)C)c4ccccc43)c(=O)n12 (stereo not given) | 62.8% | 96.6% | 93.3% | 75.6% | 64.7% | 41.7% | 109% | 81.7% |
| CCC1=C[C@@H]2C[C@]3(C(=O)OC)c4[nH]c5ccccc5c4CC[N@+](CC(=O)Nc4cc5c(cc4OC)N(C)[C@H]4[C@@](O)(C(=O)OC)[C@H](OC(C)=O)[C@]6(CC)C=CCN7CC[C@]54[C@@H]76)(C2)[C@H]13 | 105% | 111% | 105% | 100% | 103% | 102% | 110% | 104% |
| O=C1c2ccccc2-c2c1c1c(=O)[nH]c3ccccc3c1n2Cc1ccccc1 | 62.6% | 29.5% | 71.1% | 79.8% | 56.5% | 41% | 55.4% | 71.2% |
| Cc1cc(C(=O)Nc2ncc(Cc3cccc(C(F)(F)F)c3)s2)c2ccccc2n1 | 12.1% | 34.7% | -27.3% (active) | 17.3% | 10.2% | 18% | 25.6% | 15.5% |
| CC1CCN(CCOc2ccc(CNc3ccc4nc(CCC5CCCCC5)[nH]c4c3)cc2)CC1 | -32.8% (active) | 68.4% | -43.4% (active) | 13.9% | 5.38% (active) | 13.7% | -50.5% (active) | 44% |
| CCNCCNc1cc(-c2ccc(C(F)(F)F)cc2)c(C#N)c2nc3ccccc3n12 | -59.4% (active) | -73.9% (active) | -96.9% (active) | -73.7% (active) | -71.6% (active) | -95.4% (active) | -99.6% (active) | -85.1% (active) |
| CC(C)(C)CC(C)(C)NC(=O)Nc1ncccc1OCc1ccccc1 | 72% | 98.2% | 99.7% | 98.6% | 80.6% | 75.2% | 92.9% | 94.5% |
| O=C(/C=C/c1cccc(Cl)c1)c1cccc(OCCCOc2cccc(C(=O)/C=C/c3cccc(Cl)c3)c2)c1 | 90.4% | 90.2% | 102% | 90.7% | 20.8% | 37% | 109% | 96.8% |
| CCCCCCCCCCCCCCCCOCCCOP(=O)(O)C1CCCN(O)C1=O (stereo not given) | 43.2% | 32.2% | 14.3% | 20.9% | 18.5% | 14.5% | 3.73% (active) | 7.79% (active) |
| CCOC(=O)C(=O)C(C(=O)OCC)c1ccccc1 (stereo not given) | 100% | 97.3% | 101% | 103% | 101% | 96.2% | 114% | 107% |
| CCN(CC)CC(O)COc1c(Br)c(Br)c(Br)c2c1OC(C)(C)C2 (stereo not given) | 69.5% | 95.6% | 1.3% (active) | -65.9% (active) | 73.2% | 45.5% | 76% | 53.8% |
| Cn1ccnc1C(=O)/C=C/c1ccc(CC(=O)Nc2cc(C(F)(F)F)cc(C(F)(F)F)c2)cc1 | 52.1% | 80.3% | 68.5% | 70.5% | 30.8% | 51.6% | 83.6% | 63% |
| Cc1[nH]c(C(=O)Nc2ccccc2OC2CCNCC2)c(Cl)c1Cl | -4.05% (active) | 74.2% | -40.3% (active) | 1.77% (active) | -45% (active) | 4.55% (active) | 43.2% | 32.8% |
| NNc1nc(-c2cccnc2)nc2c1sc(=S)n2-c1ccccc1 | 62.9% | 72.7% | 112% | 102% | 92.5% | 76.4% | 108% | 102% |
| O=C1NC(=O)C(Cc2ccc(OCc3ccc(-c4ccc(Cl)cc4Cl)cc3)cc2)S1 (stereo not given) | 16.1% | 37.9% | 24.5% | 67.9% | 28.5% | 38.6% | 60.8% | 47.7% |
| CNC(=O)c1[nH]cc(-c2ccc(OC)cc2)c1-c1cc(OC)c2c(c1OC)OCO2 | 92.3% | 97.4% | 99.6% | 103% | 97.5% | 95.6% | 101% | 104% |
| O=S(=O)(Nc1ccc(F)cc1F)c1ccc(-c2cnc(C3CC3)o2)cc1 | 31.9% | 17.2% | -33.8% (active) | 23.7% | 20.3% | 21.2% | 54.9% | 30.1% |
